Reference: PubChem BioAssay AID1159580 (chemical genetic matrix, 2015)
“And” between values parts separate entries of the source, which are not always exact repeats. Equal values may be shown once. The whole screen tested about 5,500 compounds, of which about 2,000 (36%) were called active. Inconclusive results (about 18%) are left out. Rule as the data show it: active = normalized growth mostly below about 0.91 (no sharp cut-off); inconclusive = no clear call, values can overlap the other calls; inactive = mostly above about 0.92. This is one part of the list.

Assay: chemical genetic growth profiling, strain panel (AID 1159580);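 also: tested at 20 µM; growth read once vehicle control cultures reached saturation at 30 °C; 1 = growth at the plate median or of vehicle wells; lower values mean less growth of the strain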
Settings: growth OD

Measured: normalized growth

NCCc1ccc(O)c(O)c1
inactive: S. cerevisiae deletion strains, locus YJL187C, strain SWE1 (second series), active compounds read low 0.965 | S. cerevisiae deletion strains, locus YJR043C, strain POL32, active compounds read low 1.03 | S. cerevisiae deletion strains, locus YJR066W, strain TOR1, active compounds read low 0.958 and 0.96 | S. cerevisiae deletion strains, locus YJR075W, strain HOC1, active compounds read low 0.98 and 0.981 | S. cerevisiae deletion strains, locus YKL009W, strain mrt4, active compounds read low 0.964 | S. cerevisiae deletion strains, locus YKL068W, active compounds read low 0.981 | S. cerevisiae deletion strains, locus YKL085W, strain MDH1 (second series), active compounds read low 0.994 | S. cerevisiae deletion strains, locus YKL085W, strain MDH1, active compounds read low 0.994 | S. cerevisiae deletion strains, locus YKL160W, strain elf1, active compounds read low 1 | S. cerevisiae deletion strains, locus YKR001C, strain vps1, active compounds read low 0.995 | S. cerevisiae deletion strains, locus YKR026C, strain gcn3, active compounds read low 1 | S. cerevisiae deletion strains, locus YKR091W, strain srl3, active compounds read low 1.01 | S. cerevisiae deletion strains, locus YLL001W, strain dnm1, active compounds read low 0.983 | S. cerevisiae deletion strains, locus YLL026W, active compounds read low 1 | S. cerevisiae deletion strains, locus YLL041C, strain sdh2, active compounds read low 0.991 | S. cerevisiae deletion strains, locus YLR027C, strain aat2, active compounds read low 1.01 | S. cerevisiae deletion strains, locus YLR039C, strain RIC1, active compounds read low 0.99 | S. cerevisiae deletion strains, locus YLR058C, strain SHM2, active compounds read low 0.985 | S. cerevisiae deletion strains, locus YLR102C, strain apc9, active compounds read low 0.992 | S. cerevisiae deletion strains, locus YLR113W, strain HOG1, active compounds read low 1.07 and 1.04 | S. cerevisiae deletion strains, locus YLR221C, strain rsa3, active compounds read low 0.982 | S. cerevisiae deletion strains, locus YLR258W, strain gsy2, active compounds read low 1 | S. cerevisiae deletion strains, locus YLR262C, strain YPT6 (second series), active compounds read low 0.998 | S. cerevisiae deletion strains, locus YLR262C, strain YPT6, active compounds read low 0.969 | S. cerevisiae deletion strains, locus YLR268W, strain sec22, active compounds read low 1.01 | S. cerevisiae deletion strains, locus YLR320W, strain mms22, active compounds read low 1 | S. cerevisiae deletion strains, locus YLR330W, strain CHS5, active compounds read low 0.998 | S. cerevisiae deletion strains, locus YLR342W, strain FKS1 (second series), active compounds read low 0.981 | S. cerevisiae deletion strains, locus YLR342W, strain FKS1, active compounds read low 0.999 | S. cerevisiae deletion strains, locus YLR357W, strain rsc2, active compounds read low 0.985 | S. cerevisiae deletion strains, locus YLR370C, strain arc18, active compounds read low 1.01 | S. cerevisiae deletion strains, locus YLR371W, strain rom2, active compounds read low 0.992 | S. cerevisiae deletion strains, locus YLR384C, strain iki3, active compounds read low 0.99 | S. cerevisiae deletion strains, locus YLR418C, strain cdc73, active compounds read low 0.999 | S. cerevisiae deletion strains, locus YML016C, strain PPZ1, active compounds read low 0.991 | S. cerevisiae deletion strains, locus YML032C, strain rad52, active compounds read low 1.01 | S. cerevisiae deletion strains, locus YML120C, strain ndi1, active compounds read low 1.01 | S. cerevisiae deletion strains, locus YML124C, strain tub3, active compounds read low 1 | S. cerevisiae deletion strains, locus YMR058W, strain fet3, active compounds read low 1.02 | S. cerevisiae deletion strains, locus YMR078C, strain ctf18, active compounds read low 0.991 | S. cerevisiae deletion strains, locus YMR125W, strain sto1, active compounds read low 1.01 | S. cerevisiae deletion strains, locus YMR129W, active compounds read low 1.01 | S. cerevisiae deletion strains, locus YMR205C, strain PFK2, active compounds read low 1.03 | S. cerevisiae deletion strains, locus YMR223W, strain ubp8, active compounds read low 0.972 | S. cerevisiae deletion strains, locus YMR231W, strain pep5, active compounds read low 1.01 | S. cerevisiae deletion strains, locus YMR307W, strain GAS1, active compounds read low 1.03 | S. cerevisiae deletion strains, locus YNL067W, strain RPL9B, active compounds read low 0.968 | S. cerevisiae deletion strains, locus YNL071W, strain lat1, active compounds read low 1 | S. cerevisiae deletion strains, locus YNL153C, strain GIM3, active compounds read low 0.973 and 0.99 | S. cerevisiae deletion strains, locus YNL175C, strain NOP13, active compounds read low 1 | S. cerevisiae deletion strains, locus YNL183C, strain NPR1, active compounds read low 1 and 0.946 | S. cerevisiae deletion strains, locus YNL197C, strain WHI3, active compounds read low 0.993 | S. cerevisiae deletion strains, locus YNL209W, strain ssb2, active compounds read low 1 | S. cerevisiae deletion strains, locus YNL224C, strain SQS1, active compounds read low 1 | S. cerevisiae deletion strains, locus YNL233W, strain BNI4, active compounds read low 0.984 | S. cerevisiae deletion strains, locus YNL248C, strain rpa49, active compounds read low 0.985 | S. cerevisiae deletion strains, locus YNL250W, strain rad50, active compounds read low 1 | S. cerevisiae deletion strains, locus YNL271C, strain bni1, active compounds read low 0.991 | S. cerevisiae deletion strains, locus YNL298W, strain CLA4, active compounds read low 1 | S. cerevisiae deletion strains, locus YNL307C, strain MCK1, active compounds read low 1 | S. cerevisiae deletion strains, locus YNL322C, strain KRE1 (second series), active compounds read low 0.99 | S. cerevisiae deletion strains, locus YNR049C, strain mso1, active compounds read low 1.01 | S. cerevisiae deletion strains, locus YNR052C, strain pop2, active compounds read low 1.01 | S. cerevisiae deletion strains, locus YOL012C, strain htz1 0.769 | S. cerevisiae deletion strains, locus YOL147C, strain pex11, active compounds read low 0.998 | S. cerevisiae deletion strains, locus YOR001W, strain rrp6, active compounds read low 0.997 | S. cerevisiae deletion strains, locus YOR061W, strain CKA2, active compounds read low 0.993 | S. cerevisiae deletion strains, locus YOR069W, strain VPS5, active compounds read low 0.998 | S. cerevisiae deletion strains, locus YOR080W, strain dia2, active compounds read low 1.01 | S. cerevisiae deletion strains, locus YOR083W, strain WHI5 (second series), active compounds read low 0.984 | S. cerevisiae deletion strains, locus YOR083W, strain WHI5, active compounds read low 1.01 | S. cerevisiae deletion strains, locus YOR106W, strain vam3, active compounds read low 0.981 | S. cerevisiae deletion strains, locus YOR136W, strain idh2, active compounds read low 0.999 | S. cerevisiae deletion strains, locus YOR144C, strain elg1, active compounds read low 0.997 | S. cerevisiae deletion strains, locus YOR184W, strain ser1, active compounds read low 0.995 | S. cerevisiae deletion strains, locus YOR231W, strain MKK1, active compounds read low 1.07 and 1.04 | S. cerevisiae deletion strains, locus YOR265W, strain rbl2, active compounds read low 1.01 | S. cerevisiae deletion strains, locus YOR270C, strain vph1, active compounds read low 1.06 | S. cerevisiae deletion strains, locus YOR290C, strain snf2, active compounds read low 1.01 | S. cerevisiae deletion strains, locus YOR316C, strain cot1, active compounds read low 0.993 | S. cerevisiae deletion strains, locus YPL051W, strain arl3, active compounds read low 0.974 | S. cerevisiae deletion strains, locus YPL055C, strain LGE1, active compounds read low 0.974 | S. cerevisiae deletion strains, locus YPL078C, strain atp4, active compounds read low 1.02 | S. cerevisiae deletion strains, locus YPL106C, strain sse1, active compounds read low 0.968 | S. cerevisiae deletion strains, locus YPL240C, strain hsp82, active compounds read low 1.01 | S. cerevisiae deletion strains, locus YPL256C, strain CLN2, active compounds read low 1.03 and 1.04 | S. cerevisiae deletion strains, locus YPR119W, strain clb2, active compounds read low 0.995 | S. cerevisiae deletion strains, locus YPR141C, strain kar3, active compounds read low 0.969 | S. cerevisiae deletion strains, locus YPR163C, strain tif3, active compounds read low 0.997 | S. cerevisiae deletion strains, locus YPR167C, strain met16, active compounds read low 0.999 | S. cerevisiae deletion strains, strain wtn01, active compounds read low 0.994 | S. cerevisiae strains, strain wild type, active compounds read low 0.993
